Reference: the supplement of paper PMC10849652
The full data set covers some 7,900 targets. This sample favours those with a hit. About 0.6% of all pairs of compound and target were hits.

Experiments:
Assay in all cases: log2 fold change, soluble protein after heating vs DMSO (PISA); higher = thermal stabilisation; K562 cells, 10 uM, 30 min; active = over 0.2 and 3.5 SD of the protein, either way, in both replicates (recomputed)
bafetinib = compound: Cc1ccc(NC(=O)c2ccc(CN3CC[C@H](N(C)C)C3)c(C(F)(F)F)c2)cc1Nc1nccc(-c2cncnc2)n1 [bafetinib]
In short: (§1)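 K562 cells at 2×10^6 cells/mL were given 10 μM compound for 30 min. Aliquots then went through 3 min of heating across 48°C-58°C, were pooled, and were extracted in PBS with 0.5% NP-40 at 4°C, and the supernatant after 21,000xg for 90 min was quantified by TMTpro 16plex LC-MS/MS with channel sums equalised. Thermal stability relative to control samples, from duplicates, is given as log2 fold change.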

[1] = compound: Cc1cccc(CC(=O)N2CCc3c2ccc(-c2cn(C)c4ncnc(N)c24)c3F)n1
In short: as §1

nilotinib = compound: Cc1cn(-c2cc(NC(=O)c3ccc(C)c(Nc4nccc(-c5cccnc5)n4)c3)cc(C(F)(F)F)c2)cn1 [nilotinib]
In short: as §1

[2] = compound: Cc1nc(Nc2n[nH]c3c2CN(C(=O)N[C@H](CN(C)C)c2ccccc2)C3(C)C)c2sccc2n1
In short: as §1

dasatinib = compound: Cc1nc(Nc2ncc(C(=O)Nc3c(C)cccc3Cl)s2)cc(N2CCN(CCO)CC2)n1 [dasatinib]
In short: as §1

[3] = compound: Cc1ncc(-c2ccnc(Nc3ccc(S(C)(=O)=O)cc3)n2)n1C(C)C
In short: as §1

[4] = compound: Cn1cc(-c2ccc3c(c2)CCN3C(=O)Cc2cccc(C(F)(F)F)c2)c2c(N)ncnc21
In short: as §1

[5] = compound: Cn1cc(-c2ccc3nnc(C(F)(F)c4ccc5ncccc5c4)n3n2)cn1
In short: as §1

tipifarnib = compound: Cn1cncc1[C@@](N)(c1ccc(Cl)cc1)c1ccc2c(c1)c(-c1cccc(Cl)c1)cc(=O)n2C [tipifarnib]
In short: as §1

mubritinib = compound: FC(F)(F)c1ccc(/C=C/c2nc(COc3ccc(CCCCn4ccnn4)cc3)co2)cc1 [mubritinib]
In short: as §1

[6] = compound: NC(=O)Nc1cc(-c2cccc(F)c2)sc1C(=O)N[C@H]1CCCNC1
In short: as §1

[7] = compound: NC(=O)c1cnc(N[C@@H]2CCCC[C@@H]2N)nc1Nc1cccc(-n2nccn2)c1
In short: as §1

[8] = compound: NC1(c2ccc(-c3nc4ccn5c(=O)[nH]nc5c4cc3-c3ccccc3)cc2)CCC1
In short: as §1

[9] = compound: NCC(=O)Nc1ccc(-n2nc(C(F)(F)F)cc2-c2ccc3c(ccc4ccccc43)c2)cc1
In short: as §1

entinostat = compound: Nc1ccccc1NC(=O)c1ccc(CNC(=O)OCc2cccnc2)cc1 [entinostat]
In short: as §1

vorinostat = compound: O=C(CCCCCCC(=O)Nc1ccccc1)NO [vorinostat]
In short: as §1

citarinostat = compound: O=C(CCCCCCNC(=O)c1cnc(N(c2ccccc2)c2ccccc2Cl)nc1)NO [citarinostat]
In short: as §1

silmitasertib = compound: O=C(O)c1ccc2c(c1)nc(Nc1cccc(Cl)c1)c1ccncc12 [silmitasertib]
In short: as §1

[10] = compound: O=C1NC(=O)C(c2cnc3ccccn23)=C1c1cn2c3c(cc(F)cc13)CN(C(=O)N1CCCCC1)CC2
In short: as §1

[11] = compound: c1cc(OCCN2CCCCC2)cc(-c2n[nH]c3ccc(-c4nnc[nH]4)cc23)c1
In short: as §1

Measured: log2 fold change

REEP4 (UniProt Q9H6H4)
inactive: bafetinib 0.021 | [1] 0.127 | nilotinib -0.017 | [2] -0.077 | dasatinib -0.079 | [3] 0.067 | [4] -0.052 | [5] -0.056 | tipifarnib -0.109 | mubritinib -0.04 | [6] 0.002 | [7] -0.032 | [8] -0.012 | [9] 0.084 | entinostat 0.027 | vorinostat 0.088 | citarinostat 0.048 | silmitasertib 0.027 | [10] 0.097 | [11] -0.059

SLC1A3 (UniProt P43003)
inactive: bafetinib -0.051 | [1] 0.013 | nilotinib 0.131 | [2] -0.063 | dasatinib -0.203 | [3] -0.077 | [4] 0.133 | [5] -0.009 | tipifarnib 0.054 | mubritinib 0.096 | [7] 0.237 | [8] 0.103 | [9] -0.055 | vorinostat 0.143 | citarinostat -0.096 | silmitasertib -0.021 | [10] -0.18 | [11] -0.182

RDH13 (UniProt Q8NBN7)
inactive: bafetinib -0.068 | [1] -0.03 | nilotinib 0.011 | [2] -0.044 | dasatinib -0.131 | [3] 0.019 | [4] 0.027 | [5] 0.016 | tipifarnib 0.022 | mubritinib -0.032 | [6] -0.038 | [7] -0.049 | [8] -0.064 | [9] -0.055 | entinostat -0.032 | vorinostat 0.002 | citarinostat 0.029 | silmitasertib -0.013 | [10] -0.029 | [11] -0.02

RANBP2 (UniProt P49792)
Sequence of UniProt P49792 (P49792 whole entry, looked up): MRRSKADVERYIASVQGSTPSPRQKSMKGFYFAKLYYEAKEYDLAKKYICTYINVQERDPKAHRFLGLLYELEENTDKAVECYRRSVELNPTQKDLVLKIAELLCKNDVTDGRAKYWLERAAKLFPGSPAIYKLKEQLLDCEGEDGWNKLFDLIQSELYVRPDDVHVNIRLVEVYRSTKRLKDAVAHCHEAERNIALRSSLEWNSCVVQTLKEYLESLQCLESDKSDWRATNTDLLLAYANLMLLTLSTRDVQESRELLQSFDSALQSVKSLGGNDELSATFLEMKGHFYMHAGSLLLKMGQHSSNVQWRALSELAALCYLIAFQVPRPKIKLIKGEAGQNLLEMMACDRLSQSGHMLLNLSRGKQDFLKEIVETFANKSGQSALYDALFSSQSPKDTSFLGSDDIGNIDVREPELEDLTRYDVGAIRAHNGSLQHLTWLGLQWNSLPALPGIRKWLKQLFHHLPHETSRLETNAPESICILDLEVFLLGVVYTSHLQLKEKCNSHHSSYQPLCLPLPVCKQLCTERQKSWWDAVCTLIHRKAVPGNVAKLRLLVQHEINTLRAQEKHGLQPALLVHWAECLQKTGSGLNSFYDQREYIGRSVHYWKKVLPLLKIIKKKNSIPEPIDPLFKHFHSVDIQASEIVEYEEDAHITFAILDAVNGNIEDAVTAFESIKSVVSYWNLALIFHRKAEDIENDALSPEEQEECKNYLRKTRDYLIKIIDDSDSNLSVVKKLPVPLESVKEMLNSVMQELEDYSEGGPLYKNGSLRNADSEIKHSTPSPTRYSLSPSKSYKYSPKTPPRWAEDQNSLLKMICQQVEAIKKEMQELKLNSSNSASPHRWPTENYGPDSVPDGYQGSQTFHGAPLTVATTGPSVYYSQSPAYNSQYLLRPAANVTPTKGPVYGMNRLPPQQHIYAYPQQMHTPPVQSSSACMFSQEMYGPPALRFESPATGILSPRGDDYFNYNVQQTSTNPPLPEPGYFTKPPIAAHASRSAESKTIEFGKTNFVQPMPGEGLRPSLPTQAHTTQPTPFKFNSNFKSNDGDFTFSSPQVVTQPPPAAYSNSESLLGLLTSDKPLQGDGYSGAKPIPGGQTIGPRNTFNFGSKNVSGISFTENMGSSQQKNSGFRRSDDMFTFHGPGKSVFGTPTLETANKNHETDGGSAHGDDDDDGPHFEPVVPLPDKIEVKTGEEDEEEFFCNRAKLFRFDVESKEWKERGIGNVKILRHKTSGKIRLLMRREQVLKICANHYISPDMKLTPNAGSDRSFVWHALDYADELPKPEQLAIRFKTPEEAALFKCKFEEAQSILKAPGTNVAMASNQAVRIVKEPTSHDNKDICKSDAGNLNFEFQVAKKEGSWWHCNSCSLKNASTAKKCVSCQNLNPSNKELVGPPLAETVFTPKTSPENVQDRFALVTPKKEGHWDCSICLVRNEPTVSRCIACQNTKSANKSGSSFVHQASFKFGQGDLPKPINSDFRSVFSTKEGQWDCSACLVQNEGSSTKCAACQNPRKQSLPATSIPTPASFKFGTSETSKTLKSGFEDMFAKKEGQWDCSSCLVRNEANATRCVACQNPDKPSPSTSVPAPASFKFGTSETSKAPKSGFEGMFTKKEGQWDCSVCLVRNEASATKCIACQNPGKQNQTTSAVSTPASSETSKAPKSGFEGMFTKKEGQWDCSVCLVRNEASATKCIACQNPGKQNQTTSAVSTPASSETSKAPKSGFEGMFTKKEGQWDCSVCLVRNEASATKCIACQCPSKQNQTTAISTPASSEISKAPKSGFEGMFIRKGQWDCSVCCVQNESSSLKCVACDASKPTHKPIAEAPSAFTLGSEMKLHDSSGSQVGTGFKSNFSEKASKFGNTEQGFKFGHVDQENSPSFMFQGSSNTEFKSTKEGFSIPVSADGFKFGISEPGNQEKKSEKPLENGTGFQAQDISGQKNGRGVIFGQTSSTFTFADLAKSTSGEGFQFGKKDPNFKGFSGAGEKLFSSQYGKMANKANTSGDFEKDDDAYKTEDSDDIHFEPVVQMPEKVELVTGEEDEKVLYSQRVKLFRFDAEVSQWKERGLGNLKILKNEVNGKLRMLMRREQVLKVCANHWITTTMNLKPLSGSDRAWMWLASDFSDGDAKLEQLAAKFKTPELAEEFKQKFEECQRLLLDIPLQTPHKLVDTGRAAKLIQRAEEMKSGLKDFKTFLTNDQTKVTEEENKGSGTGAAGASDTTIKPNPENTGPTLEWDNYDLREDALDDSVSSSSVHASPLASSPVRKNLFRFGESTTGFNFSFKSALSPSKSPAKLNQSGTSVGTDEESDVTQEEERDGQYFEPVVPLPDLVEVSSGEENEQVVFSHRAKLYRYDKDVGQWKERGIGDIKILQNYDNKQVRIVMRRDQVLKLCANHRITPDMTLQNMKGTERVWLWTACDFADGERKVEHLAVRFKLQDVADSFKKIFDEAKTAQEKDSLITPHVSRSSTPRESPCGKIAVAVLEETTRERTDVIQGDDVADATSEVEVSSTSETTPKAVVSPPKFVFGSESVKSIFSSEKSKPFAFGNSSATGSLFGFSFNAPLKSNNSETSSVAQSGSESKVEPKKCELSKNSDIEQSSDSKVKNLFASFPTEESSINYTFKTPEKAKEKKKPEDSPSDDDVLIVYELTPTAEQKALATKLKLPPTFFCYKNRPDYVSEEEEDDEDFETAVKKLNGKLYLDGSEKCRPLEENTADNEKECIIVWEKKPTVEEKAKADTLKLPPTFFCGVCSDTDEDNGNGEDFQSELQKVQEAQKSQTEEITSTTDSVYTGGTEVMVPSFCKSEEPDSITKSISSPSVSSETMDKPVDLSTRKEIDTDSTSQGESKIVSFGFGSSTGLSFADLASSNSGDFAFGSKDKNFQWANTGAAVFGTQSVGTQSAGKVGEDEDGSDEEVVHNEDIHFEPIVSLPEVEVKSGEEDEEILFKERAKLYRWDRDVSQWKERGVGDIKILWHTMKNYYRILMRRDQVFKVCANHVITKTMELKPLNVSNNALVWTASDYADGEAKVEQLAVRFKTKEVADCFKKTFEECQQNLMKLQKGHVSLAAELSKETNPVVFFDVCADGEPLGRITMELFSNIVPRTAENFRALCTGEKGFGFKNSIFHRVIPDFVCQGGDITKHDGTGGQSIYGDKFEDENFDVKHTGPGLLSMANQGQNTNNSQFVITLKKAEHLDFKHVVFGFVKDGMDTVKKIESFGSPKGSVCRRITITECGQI
inactive: bafetinib -0.092 | [1] 0.197 | nilotinib -0.05 | [2] 0.087 | dasatinib -0.011 | [3] -0.043 | [4] -0.047 | [5] -0.051 | tipifarnib -0.036 | mubritinib -0.073 | [6] 0.063 | [7] -0.05 | [8] 0.01 | [9] 0.005 | entinostat 0.009 | vorinostat -0.034 | citarinostat -0.037 | silmitasertib 0.001 | [10] -0.049 | [11] 0.019

ROMO1 (UniProt P60602)
Sequence of UniProt P60602 (P60602 whole entry, looked up): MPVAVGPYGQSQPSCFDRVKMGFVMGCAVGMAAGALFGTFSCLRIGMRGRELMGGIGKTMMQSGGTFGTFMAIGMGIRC
inactive: bafetinib 0.056 | [1] -0.022 | nilotinib -0.001 | [2] 0.027 | dasatinib -0.03 | [3] -0.039 | [4] 0.066 | [5] 0.063 | tipifarnib 0.062 | mubritinib 0.01 | [6] -0.105 | [7] 0.046 | [8] -0.051 | entinostat 0.011 | vorinostat -0.013 | citarinostat 0.072 | silmitasertib 0.032 | [10] 0.062 | [11] -0.042

RNF220 (UniProt Q5VTB9)
inactive: bafetinib -0.064 | [1] 0.008 | nilotinib 0.009 | [2] -0.058 | dasatinib 0.01 | [3] 0.037 | [4] -0.034 | tipifarnib -0.003 | mubritinib 0.002 | [6] 0.01 | [7] -0.019 | [8] -0.002 | [9] -0.06 | entinostat -0.037 | vorinostat 0.052 | citarinostat 0.043 | silmitasertib 0.025 | [10] -0.075 | [11] -0.038
active: [5] 0.239

RPL38 (UniProt P63173)
inactive: bafetinib 0.089 | [1] 0.01 | nilotinib 0.026 | [2] 0.155 | dasatinib 0.057 | [3] -0.003 | [4] -0.023 | [5] -0.022 | tipifarnib -0.021 | mubritinib 0.006 | [6] -0.005 | [7] 0.022 | [8] 0.09 | [9] 0.024 | entinostat -0.022 | vorinostat 0.002 | citarinostat -0.003 | silmitasertib -0.008 | [10] 0 | [11] -0.094

RNF167 (UniProt Q9H6Y7)
inactive: bafetinib -0.049 | [1] -0.012 | nilotinib 0.049 | [2] -0.014 | dasatinib 0.039 | [3] 0.025 | [4] -0.068 | [5] 0.032 | tipifarnib 0.008 | mubritinib 0.001 | [6] 0.015 | [7] -0.062 | [8] -0.278 | [9] -0.03 | entinostat -0.032 | vorinostat 0.014 | silmitasertib 0.095 | [10] -0.028

RNF2 (UniProt Q99496)
Sequence of UniProt Q99496 (Q99496 whole entry, looked up): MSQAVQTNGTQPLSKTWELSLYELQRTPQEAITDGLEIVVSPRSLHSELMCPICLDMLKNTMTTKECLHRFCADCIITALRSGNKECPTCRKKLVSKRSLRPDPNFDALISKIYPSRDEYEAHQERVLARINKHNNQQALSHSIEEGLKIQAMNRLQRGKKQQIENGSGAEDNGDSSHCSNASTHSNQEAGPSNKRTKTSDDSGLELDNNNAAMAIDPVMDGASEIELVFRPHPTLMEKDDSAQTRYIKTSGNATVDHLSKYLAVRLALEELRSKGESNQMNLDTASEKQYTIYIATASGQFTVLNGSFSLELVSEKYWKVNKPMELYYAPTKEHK
inactive: bafetinib -0.102 | [1] 0.022 | nilotinib 0.065 | [2] -0.214 | dasatinib -0.106 | [3] 0.061 | [4] -0.005 | tipifarnib -0.026 | mubritinib -0.031 | [6] -0.04 | [7] -0.023 | [8] -0.003 | [9] -0.051 | entinostat 0.102 | vorinostat -0.048 | citarinostat 0.054 | silmitasertib 0.003 | [10] -0.014 | [11] -0.102

SEH1L isoform 1 (UniProt Q96EE3)
inactive: bafetinib -0.083 | [1] 0.051 | nilotinib 0.012 | [2] -0.081 | dasatinib -0.008 | [3] -0.028 | [4] 0.015 | [5] -0.037 | tipifarnib -0.11 | mubritinib 0.031 | [6] 0.007 | [7] -0.027 | [8] -0.014 | [9] -0.004 | entinostat -0.04 | vorinostat 0.022 | citarinostat 0.064 | silmitasertib 0.076 | [10] -0.027 | [11] -0.065

RBBP6 (UniProt Q7Z6E9)
inactive: bafetinib -0.018 | [1] -0.004 | nilotinib 0 | [2] -0.031 | [3] -0.003 | [4] 0.003 | [5] -0.01 | tipifarnib -0.058 | mubritinib -0.171 | [6] 0.028 | [7] -0.107 | [8] 0.089 | [9] -0.017 | entinostat -0.011 | vorinostat 0.081 | citarinostat 0.099 | silmitasertib 0.207 | [10] 0.112 | [11] -0.013

SHROOM2 (UniProt Q13796)
inactive: bafetinib -0.091 | [1] -0.02 | nilotinib 0.082 | [2] 0.011 | dasatinib 0.166 | [3] -0.043 | [4] 0.163 | tipifarnib -0.022 | mubritinib 0.258 | [6] 0.024 | [7] -0.09 | [8] 0.275 | [9] 0.006 | entinostat -0.037 | vorinostat 0.068 | citarinostat 0.057 | silmitasertib -0.141 | [10] -0.088 | [11] 0.057

SDCBP isoform 2 (UniProt O00560)
Sequence of UniProt O00560 (O00560 whole entry, looked up): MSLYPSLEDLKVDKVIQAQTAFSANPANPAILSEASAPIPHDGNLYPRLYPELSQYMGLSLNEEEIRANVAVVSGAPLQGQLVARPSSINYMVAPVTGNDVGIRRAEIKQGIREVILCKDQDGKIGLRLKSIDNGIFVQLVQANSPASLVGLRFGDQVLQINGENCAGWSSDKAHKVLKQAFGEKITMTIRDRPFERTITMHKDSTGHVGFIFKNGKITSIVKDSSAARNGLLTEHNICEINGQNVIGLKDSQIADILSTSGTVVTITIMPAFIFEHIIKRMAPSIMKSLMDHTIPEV
inactive: bafetinib -0.298 | [1] -0.066 | nilotinib 0.108 | [2] -0.219 | dasatinib -0.083 | [3] -0.205 | [5] -0.085 | tipifarnib 0.109 | mubritinib 0.033 | [6] -0.038 | [8] -0.286 | entinostat 0.004 | vorinostat -0.01 | citarinostat 0.024 | silmitasertib 0.124 | [10] -0.041 | [11] 0.097

RELA (UniProt Q04206)
active: [2] -0.295
inactive: bafetinib -0.04 | [1] 0.006 | nilotinib -0.023 | [3] -0.031 | [4] 0.04 | [5] -0.047 | tipifarnib -0.04 | mubritinib 0.044 | [6] -0.009 | [7] -0.06 | [8] -0.121 | [9] -0.016 | entinostat 0.019 | vorinostat 0.036 | citarinostat 0.079 | silmitasertib -0.029 | [10] -0.017 | [11] -0.002

RNF185 (UniProt Q96GF1)
Sequence of UniProt Q96GF1 (Q96GF1 whole entry, looked up): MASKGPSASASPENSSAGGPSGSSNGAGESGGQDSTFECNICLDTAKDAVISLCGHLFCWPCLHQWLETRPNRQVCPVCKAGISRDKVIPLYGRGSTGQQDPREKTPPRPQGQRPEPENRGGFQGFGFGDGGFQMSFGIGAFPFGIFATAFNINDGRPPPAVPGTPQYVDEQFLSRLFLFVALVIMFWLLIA
inactive: bafetinib 0.189 | [1] -0.037 | nilotinib -0.027 | [2] -0.001 | [3] -0.022 | [4] 0.089 | [5] 0.218 | tipifarnib 0.045 | mubritinib 0.057 | [7] -0.022 | [8] -0.072 | [9] -0.139 | vorinostat -0.28 | citarinostat -0.135 | silmitasertib 0.001 | [11] 0.072

RPS6KA5 (UniProt O75582)
Sequence of UniProt O75582 (O75582 whole entry, looked up): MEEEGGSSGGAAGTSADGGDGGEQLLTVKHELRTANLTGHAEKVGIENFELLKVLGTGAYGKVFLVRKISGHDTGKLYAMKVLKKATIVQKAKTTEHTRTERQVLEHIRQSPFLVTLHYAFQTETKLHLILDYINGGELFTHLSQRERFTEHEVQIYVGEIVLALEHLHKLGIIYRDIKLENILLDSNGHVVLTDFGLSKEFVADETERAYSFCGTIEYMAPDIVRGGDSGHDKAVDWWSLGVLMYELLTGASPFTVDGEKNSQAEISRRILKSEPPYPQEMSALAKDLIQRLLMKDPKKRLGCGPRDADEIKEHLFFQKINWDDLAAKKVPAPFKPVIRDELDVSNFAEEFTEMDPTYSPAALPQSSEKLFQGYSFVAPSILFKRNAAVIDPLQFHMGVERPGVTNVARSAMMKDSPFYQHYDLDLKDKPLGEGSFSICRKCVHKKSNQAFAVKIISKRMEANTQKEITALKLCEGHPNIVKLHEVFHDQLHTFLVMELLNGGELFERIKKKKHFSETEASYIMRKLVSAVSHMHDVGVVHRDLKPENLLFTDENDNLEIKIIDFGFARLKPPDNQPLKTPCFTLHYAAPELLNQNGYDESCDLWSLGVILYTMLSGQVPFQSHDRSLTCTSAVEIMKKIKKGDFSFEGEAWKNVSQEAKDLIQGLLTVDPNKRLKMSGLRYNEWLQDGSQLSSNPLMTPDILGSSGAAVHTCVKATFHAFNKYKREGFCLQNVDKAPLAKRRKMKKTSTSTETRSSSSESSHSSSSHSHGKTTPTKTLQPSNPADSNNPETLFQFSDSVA
inactive: [5] -0.098 | tipifarnib -0.07 | mubritinib -0.171 | [8] -0.138 | citarinostat -0.101 | silmitasertib 0.045 | [10] -0.088 | [11] 0.092

SEMG2 (UniProt Q02383)
inactive: bafetinib -0.089 | [1] 0.016 | nilotinib -0.083 | [2] 0.056 | [3] 0.003 | [4] 0.008 | mubritinib -0.044 | [6] -0.013 | [7] 0.046 | [8] 0.651 | entinostat 0.033 | vorinostat -0.073 | citarinostat 0.066 | silmitasertib 0.001 | [10] 0.051 | [11] -0.067
